Experimental data reported in the supplement of paper PMC11732987, “Enantioselective OTUD7B fragment discovery through chemoproteomics screening and high-throughput optimisation” (Communications Chemistry, 2025).

Assays:
Assay in all cases: log2 ratio of Biotin-Ahx-Ub-VS probe labelling (fragment/DMSO); higher = less target engagement (more negative = stronger competition), active = hit call of the paper (q ≤ 0.05, log2 ratio ≤ -1)
Conditions in all cases: compound concentration: 200 uM; treatment time: 3 h
USP34 = USP34 (UniProt Q70CQ2)
Procedure, shortened: (§1)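 HEK293T lysate, 495 µg per sample in Tris/CHAPS/IGEPAL buffer with protease inhibitors, was treated in triplicate with fragment at 200 µM or vehicle for 3 h and then with Biotin-Ahx-Ub-VS at 0.5 µM final for 1 h. Labelled DUBs were NeutrAvidin-enriched, digested with LysC and trypsin, and run by diaPASEF LC-MS/MS. Spectronaut label-free quantities were global-median-normalised, and values are average log2 fragment/vehicle ratios by unpaired t-test on proteins with ≥2 unique peptides.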

USP36 = target: T1, USP36 (UniProt Q9P275)
T1 sequence (whole entry): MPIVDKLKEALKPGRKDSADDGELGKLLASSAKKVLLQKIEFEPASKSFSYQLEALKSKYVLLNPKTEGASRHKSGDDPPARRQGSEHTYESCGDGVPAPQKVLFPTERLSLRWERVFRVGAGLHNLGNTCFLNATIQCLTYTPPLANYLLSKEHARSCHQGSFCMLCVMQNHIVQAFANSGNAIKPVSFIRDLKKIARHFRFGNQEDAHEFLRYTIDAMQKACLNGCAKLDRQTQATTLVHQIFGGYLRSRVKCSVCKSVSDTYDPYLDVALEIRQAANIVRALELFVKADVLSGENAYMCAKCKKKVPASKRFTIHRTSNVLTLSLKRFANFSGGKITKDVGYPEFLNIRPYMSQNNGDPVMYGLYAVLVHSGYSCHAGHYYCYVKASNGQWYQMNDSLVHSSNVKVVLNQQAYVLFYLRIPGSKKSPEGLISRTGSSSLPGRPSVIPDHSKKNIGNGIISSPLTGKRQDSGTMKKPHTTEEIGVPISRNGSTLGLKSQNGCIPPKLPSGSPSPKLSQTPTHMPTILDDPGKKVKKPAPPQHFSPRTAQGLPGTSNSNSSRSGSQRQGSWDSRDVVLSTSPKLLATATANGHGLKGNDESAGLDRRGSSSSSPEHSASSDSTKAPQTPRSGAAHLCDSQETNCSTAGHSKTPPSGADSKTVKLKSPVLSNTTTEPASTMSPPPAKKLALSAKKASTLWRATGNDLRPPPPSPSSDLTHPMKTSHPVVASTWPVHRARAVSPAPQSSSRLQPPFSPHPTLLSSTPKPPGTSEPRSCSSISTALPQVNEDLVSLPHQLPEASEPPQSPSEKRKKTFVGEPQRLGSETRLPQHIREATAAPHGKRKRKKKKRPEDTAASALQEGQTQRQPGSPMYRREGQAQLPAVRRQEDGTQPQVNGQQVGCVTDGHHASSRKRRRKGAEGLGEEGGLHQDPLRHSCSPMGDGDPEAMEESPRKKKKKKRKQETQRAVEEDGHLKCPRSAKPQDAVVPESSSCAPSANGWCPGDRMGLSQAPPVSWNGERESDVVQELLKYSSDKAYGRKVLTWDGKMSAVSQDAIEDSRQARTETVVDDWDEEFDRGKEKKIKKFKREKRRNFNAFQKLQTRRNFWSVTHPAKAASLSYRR
Procedure, shortened: as §1

USP38 = target: T2, USP38 (UniProt Q8NB14)
T2 sequence (whole entry): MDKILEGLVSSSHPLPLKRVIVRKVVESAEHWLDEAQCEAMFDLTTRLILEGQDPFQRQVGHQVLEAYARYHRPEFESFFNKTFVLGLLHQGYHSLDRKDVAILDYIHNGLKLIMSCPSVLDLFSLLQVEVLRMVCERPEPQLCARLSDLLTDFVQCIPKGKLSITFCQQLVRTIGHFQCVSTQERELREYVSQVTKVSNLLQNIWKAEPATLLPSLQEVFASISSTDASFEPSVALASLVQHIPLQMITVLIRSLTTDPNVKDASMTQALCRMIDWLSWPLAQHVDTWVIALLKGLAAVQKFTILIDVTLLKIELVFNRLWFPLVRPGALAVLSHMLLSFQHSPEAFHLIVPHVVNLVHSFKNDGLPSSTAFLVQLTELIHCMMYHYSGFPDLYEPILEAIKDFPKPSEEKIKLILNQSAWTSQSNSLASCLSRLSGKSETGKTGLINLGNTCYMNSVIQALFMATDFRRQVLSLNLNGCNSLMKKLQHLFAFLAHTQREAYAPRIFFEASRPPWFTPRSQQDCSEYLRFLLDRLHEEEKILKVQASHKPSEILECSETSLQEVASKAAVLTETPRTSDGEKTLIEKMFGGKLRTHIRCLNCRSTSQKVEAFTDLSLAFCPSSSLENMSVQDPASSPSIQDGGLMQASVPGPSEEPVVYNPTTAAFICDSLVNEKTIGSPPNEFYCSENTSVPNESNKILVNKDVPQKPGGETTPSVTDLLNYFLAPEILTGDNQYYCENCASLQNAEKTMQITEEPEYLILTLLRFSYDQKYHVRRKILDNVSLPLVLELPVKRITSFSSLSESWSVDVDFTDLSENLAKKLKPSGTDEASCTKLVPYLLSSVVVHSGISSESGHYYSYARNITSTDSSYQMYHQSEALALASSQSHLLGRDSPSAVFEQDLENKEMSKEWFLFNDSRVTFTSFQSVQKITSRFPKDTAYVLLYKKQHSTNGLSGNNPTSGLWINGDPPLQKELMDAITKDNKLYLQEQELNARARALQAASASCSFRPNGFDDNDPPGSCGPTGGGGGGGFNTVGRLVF
Procedure, shortened: as §1

USP39 = target: T3, USP39 (UniProt Q53GS9)
T3 sequence (whole entry): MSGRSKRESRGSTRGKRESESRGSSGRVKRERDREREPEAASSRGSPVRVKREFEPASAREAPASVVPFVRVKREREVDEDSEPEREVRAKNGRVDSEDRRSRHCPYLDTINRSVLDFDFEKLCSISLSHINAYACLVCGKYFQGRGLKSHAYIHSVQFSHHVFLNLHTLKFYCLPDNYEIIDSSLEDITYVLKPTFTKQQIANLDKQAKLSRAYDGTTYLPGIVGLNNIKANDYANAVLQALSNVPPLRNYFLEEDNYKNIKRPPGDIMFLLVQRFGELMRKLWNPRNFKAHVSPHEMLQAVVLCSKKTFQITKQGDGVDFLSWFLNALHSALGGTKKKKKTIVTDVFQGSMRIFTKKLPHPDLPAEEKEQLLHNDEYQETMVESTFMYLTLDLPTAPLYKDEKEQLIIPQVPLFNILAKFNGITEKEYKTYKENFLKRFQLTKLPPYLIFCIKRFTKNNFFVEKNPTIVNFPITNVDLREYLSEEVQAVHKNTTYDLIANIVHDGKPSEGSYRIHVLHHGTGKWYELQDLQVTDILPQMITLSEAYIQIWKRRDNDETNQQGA
Procedure, shortened: as §1

USP4 = target: T4, USP4 (UniProt Q13107)
T4 sequence (whole entry): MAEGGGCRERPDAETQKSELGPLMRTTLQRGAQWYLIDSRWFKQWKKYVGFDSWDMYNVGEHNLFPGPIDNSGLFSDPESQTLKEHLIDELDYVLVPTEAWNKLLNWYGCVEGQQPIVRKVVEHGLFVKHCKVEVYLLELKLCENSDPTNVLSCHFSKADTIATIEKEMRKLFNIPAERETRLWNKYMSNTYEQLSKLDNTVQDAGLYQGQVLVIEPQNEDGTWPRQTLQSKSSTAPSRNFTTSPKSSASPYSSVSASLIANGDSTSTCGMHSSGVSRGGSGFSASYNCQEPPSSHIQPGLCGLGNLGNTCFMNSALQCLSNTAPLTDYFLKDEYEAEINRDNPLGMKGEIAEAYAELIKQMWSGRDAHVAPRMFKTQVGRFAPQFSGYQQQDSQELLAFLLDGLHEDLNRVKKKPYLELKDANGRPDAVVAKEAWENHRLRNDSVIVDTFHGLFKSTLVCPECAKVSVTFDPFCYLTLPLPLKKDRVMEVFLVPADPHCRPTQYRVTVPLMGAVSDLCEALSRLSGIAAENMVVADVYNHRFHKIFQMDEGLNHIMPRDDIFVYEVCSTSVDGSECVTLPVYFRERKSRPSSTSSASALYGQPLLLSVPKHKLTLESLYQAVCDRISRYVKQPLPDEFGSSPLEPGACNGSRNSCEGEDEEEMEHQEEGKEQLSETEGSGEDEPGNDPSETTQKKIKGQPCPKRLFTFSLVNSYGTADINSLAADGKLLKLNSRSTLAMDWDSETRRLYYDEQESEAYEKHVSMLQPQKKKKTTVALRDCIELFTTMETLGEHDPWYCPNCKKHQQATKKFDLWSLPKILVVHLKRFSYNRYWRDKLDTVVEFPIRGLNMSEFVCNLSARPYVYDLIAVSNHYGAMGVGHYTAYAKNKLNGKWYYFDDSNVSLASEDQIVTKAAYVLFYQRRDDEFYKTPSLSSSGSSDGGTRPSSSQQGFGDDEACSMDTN
Procedure, shortened: as §1

Measured: log2 ratio of Biotin-Ahx-Ub-VS probe labelling

Chain of USP34 (Q70CQ2 whole entry, the tested form may be a part): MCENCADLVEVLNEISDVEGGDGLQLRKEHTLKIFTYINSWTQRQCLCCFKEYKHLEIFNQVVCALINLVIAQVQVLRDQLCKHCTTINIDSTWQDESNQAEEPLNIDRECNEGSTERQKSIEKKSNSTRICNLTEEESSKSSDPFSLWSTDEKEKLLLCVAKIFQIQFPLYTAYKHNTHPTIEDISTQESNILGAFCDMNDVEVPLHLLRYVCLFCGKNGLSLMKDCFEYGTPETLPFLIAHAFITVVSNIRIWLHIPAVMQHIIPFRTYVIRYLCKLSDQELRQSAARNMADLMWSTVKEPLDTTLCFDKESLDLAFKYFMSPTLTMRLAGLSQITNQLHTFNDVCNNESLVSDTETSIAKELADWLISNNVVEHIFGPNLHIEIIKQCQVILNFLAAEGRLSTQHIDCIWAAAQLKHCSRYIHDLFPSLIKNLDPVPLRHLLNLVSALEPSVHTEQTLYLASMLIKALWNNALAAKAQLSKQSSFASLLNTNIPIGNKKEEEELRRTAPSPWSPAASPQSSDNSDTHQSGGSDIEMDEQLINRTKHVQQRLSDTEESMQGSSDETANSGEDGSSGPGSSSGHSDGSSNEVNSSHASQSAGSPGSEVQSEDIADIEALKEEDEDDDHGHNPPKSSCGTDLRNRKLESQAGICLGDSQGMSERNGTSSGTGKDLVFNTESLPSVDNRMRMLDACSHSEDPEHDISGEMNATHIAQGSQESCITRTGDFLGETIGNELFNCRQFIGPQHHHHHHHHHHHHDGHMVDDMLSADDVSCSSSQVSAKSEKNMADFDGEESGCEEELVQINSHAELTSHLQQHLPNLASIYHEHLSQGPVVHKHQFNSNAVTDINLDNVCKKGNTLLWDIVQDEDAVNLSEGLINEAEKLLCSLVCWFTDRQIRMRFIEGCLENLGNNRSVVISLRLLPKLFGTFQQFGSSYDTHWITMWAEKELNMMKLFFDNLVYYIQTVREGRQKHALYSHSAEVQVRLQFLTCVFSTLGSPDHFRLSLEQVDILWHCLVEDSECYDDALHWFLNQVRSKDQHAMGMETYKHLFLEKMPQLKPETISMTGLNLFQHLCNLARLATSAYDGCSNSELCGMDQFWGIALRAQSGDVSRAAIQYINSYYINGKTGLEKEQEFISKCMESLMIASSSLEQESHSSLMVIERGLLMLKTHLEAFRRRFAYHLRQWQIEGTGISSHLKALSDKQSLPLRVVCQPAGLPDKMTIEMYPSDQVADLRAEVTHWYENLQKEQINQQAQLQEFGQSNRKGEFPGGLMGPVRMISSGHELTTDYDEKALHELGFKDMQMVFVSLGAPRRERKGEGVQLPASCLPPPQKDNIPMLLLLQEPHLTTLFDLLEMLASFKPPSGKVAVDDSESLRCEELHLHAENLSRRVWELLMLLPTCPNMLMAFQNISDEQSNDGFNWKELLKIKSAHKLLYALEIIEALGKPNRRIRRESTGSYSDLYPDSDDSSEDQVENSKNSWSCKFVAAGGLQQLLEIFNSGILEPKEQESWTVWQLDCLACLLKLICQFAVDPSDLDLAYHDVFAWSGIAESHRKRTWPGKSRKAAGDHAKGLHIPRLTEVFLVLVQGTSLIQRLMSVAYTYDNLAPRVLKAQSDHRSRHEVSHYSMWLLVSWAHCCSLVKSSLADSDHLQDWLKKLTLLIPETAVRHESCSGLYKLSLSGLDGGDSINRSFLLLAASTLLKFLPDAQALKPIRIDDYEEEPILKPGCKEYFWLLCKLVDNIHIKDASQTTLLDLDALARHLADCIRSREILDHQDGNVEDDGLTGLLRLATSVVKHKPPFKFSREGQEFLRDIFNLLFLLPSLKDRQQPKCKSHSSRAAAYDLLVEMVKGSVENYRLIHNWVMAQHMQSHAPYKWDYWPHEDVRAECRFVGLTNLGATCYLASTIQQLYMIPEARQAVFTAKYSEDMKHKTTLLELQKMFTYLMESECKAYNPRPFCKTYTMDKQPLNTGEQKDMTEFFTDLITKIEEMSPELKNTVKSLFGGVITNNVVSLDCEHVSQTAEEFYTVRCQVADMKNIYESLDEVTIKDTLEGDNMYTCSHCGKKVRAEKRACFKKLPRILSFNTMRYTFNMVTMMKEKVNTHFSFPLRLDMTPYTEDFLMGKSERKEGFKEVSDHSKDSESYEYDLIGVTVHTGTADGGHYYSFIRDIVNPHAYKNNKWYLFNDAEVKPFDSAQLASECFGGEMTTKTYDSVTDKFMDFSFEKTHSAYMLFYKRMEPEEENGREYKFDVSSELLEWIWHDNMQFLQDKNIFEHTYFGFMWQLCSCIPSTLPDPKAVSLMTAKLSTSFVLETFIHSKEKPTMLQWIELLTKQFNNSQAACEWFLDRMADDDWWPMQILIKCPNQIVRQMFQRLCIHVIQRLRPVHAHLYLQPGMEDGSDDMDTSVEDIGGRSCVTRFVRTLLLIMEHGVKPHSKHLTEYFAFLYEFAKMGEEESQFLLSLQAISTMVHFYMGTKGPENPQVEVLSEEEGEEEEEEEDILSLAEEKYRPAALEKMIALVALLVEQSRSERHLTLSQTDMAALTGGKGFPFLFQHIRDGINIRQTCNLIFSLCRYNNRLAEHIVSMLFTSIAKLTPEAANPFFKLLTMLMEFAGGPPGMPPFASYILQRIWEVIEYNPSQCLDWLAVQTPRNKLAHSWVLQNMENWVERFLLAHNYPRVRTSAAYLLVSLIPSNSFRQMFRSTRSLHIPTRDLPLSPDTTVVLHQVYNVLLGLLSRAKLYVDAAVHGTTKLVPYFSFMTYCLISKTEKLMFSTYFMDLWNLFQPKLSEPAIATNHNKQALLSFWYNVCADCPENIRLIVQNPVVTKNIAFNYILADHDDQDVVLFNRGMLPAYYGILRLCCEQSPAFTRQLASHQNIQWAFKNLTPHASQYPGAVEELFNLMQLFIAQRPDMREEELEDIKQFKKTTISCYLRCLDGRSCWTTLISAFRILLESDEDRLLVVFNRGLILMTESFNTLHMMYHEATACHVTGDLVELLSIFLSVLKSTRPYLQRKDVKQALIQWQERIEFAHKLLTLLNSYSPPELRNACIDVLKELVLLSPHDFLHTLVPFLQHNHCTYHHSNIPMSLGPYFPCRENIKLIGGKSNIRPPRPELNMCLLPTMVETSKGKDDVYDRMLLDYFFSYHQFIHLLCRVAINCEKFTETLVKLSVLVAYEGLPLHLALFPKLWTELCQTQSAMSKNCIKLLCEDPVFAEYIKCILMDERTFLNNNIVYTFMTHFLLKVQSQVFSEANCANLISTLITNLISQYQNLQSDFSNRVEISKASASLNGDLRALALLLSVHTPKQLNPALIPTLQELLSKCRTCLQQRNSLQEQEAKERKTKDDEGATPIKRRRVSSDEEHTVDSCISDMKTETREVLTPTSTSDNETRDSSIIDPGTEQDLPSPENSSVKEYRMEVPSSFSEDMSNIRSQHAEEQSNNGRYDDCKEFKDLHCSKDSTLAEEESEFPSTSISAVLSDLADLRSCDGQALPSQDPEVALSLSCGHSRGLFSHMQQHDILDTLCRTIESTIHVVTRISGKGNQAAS

O=C(CCl)NCc1ccc(N2CCOCC2)c(F)c1
inactive: USP34 -0.0627 | USP36 -0.165 | USP38 0.104 | USP39 0.0411 | USP4 0.263
